Bioassay records deposited in PubChem by National Center for Advancing Translational Sciences (NCATS).
Pf growth 96h = P. falciparum growth inhibition at 96 hour, primary screen for plastid delayed-death inhibitors; Potency, µM (doses to about 28.7 µM), inactives show at the highest dose activity change, negative = inhibition, actives largely listed as inhibitors; P. falciparum luciferase reporter growth, 96 h; 320,000 tested, 6.9% active; AID 504834; also: potency is read from the fitted curve at half-maximal effect
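Compounds incubated with erythrocytes infected by luciferase-expressing P. falciparum (2% hematocrit, 0.05% parasitemia final) for 96 hours, 37 C in 5% CO2. Growth inhibition scored as decreased luciferase luminescence.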
LASV entry inh = blocks Lassa virus binding to or entry into cells; Lassa virus pseudotype entry inhibition, cell reporter; Potency, µM (doses to about 37.9 µM), for inactives: top-dose activity change, negative = inhibition, actives largely listed as inhibitors; 300,000 tested, 1.2% active; calls by dose curve; tested in HEK293 cells; also: potency is read from the fitted curve at half-maximal effect; nearly all actives have a fitted effect of over 50% in size
Pf growth 48h = inhibits P. falciparum growth in the first generation, 48 h; Potency, µM (highest dose often 28.7 µM), for the others: top-dose activity change, negative = inhibition, hits mostly inhibitors; 310,000 tested, 5.9% active; P. falciparum luciferase growth in erythrocytes, 48 h; also: potency is read from the fitted curve at half-maximal effect
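Compounds are pin-transferred into medium, infected erythrocytes (2% hematocrit, 0.1% parasitemia final) are added, and plates sit one parasite generation at 37 C in 5% CO2. Detection reagent is then added and luminescence measured.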
HCMV inh = human cytomegalovirus inhibition; HFF cells, HCMV-luciferase reporter, 72 h; active compounds read low; activity change, negative = inhibition, % at 57.5 µM; 410,000 tested, 4.5% active; in the data active = activity change below about -60%; inconclusive = no clear call, values can overlap the other calls; inactive = above about -39%
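Steps: HFFs plated, 16 h 37C; compounds added; HCMV-luciferase added to MOI 1 PFU/cell; 72 h 37C; OneGlo reagent, 5 min room temperature; luminescence read, normalized to controls.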
HCV inh = blocks hepatitis C virus | Huh7.5.1 HCVcc-Cre infection, luciferase reporter, 44 h | Potency, µM (highest dose often 41.8 µM), inactives show at the top dose activity change, negative = inhibition, hits mostly inhibitors | 340,000 tested, 3.4% active | AID 651820; also: potency is read from the fitted curve at half-maximal effect
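1,000 cells/well; 4 h culture; + compound; + HCVcc-Cre (~0.5 moi); 44 h; luciferase substrate, RT 15 min; read 15 sec.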
MARV entry inh = inhibitors of Marburg virus binding or cell entry. Marburg virus pseudotyped entry inhibition, cell reporter. Potency, µM (series often up to 37.8 µM), for the others: top-dose activity change, negative = inhibition, hits mostly inhibitors. 300,000 tested, 1.8% active. AID 540276; calls by dose curve; tested in HEK293 cells; also: potency is read from the fitted curve at half-maximal effect
Numbers without * were called inactive; ? = inconclusive; . = no result given; [ ] = dose if it differs, or a comment. Shown are actives, neighbours in structure and some others; about 14% of the full set was active somewhere. Unless noted, calls follow the shape of the dose curve; as a rule, active = well fitted inhibition curve with a large enough effect; inconclusive = small, poorly fitted or top-dose-only effect, or another doubt; inactive = no such curve, though single readings can be large or run the other way. % is scaled to controls: 0 for no effect and ±100 for the full control effect.

SMILES | Pf growth 96h | LASV entry inh | Pf growth 48h | HCMV inh | HCV inh | MARV entry inh
Fc1ccc(-c2noc3ncnc(NCc4ccc(Cl)cc4)c23)cc1 | . | -1%[46.1 µM] | . | ? | . | .
O=C(Nc1ccc2oc(-c3ccc4ccccc4c3)nc2c1)c1cc(Cl)ccc1Cl | . | -18%[46.1 µM] | . | -30 | . | .
COc1ccc(CCC(=O)Nc2ccc(OC)c(S(=O)(=O)N3CCCCC3)c2)cc1OC | ? | . | ? | -20 | 10µM* | .
CCOc1ccc(OCc2ccc(C(=O)NCc3ccncc3)o2)cc1 | -4% | 22% | 3% | 2 | 7.1µM* | 0%
Cc1cccc(Nc2ncnc3ccc(Br)cc23)c1 | 0% | -6%[46.1 µM] | ? | -60* | -18% | ?
C/C=C(/C)C(=O)Nc1cccc(C2=NOC3(C2)C[C@H](C(N)=O)N(C(=O)Cc2ccc([N+](=O)[O-])cc2)C3)c1 (stereo partly drawn) | ? | . | 12µM* | -13 | -19% | 2%
CC1(C(=O)NC2CCCC2)CCC(=O)N1C1CCN(Cc2ccccc2)CC1 (stereo not drawn) | . | . | . | 20 | . | .
CCOC(=O)N(O)c1ccc(C=Cc2ccccc2)cc1 | . | 0.63µM* | . | -62* | 4µM* | 1.3µM*
CCOc1cc(C2C(C#N)=C(N)SC(N)=C2C#N)ccc1OCCN1CCOCC1 | . | 23% | 9.3µM* | -10 | -10% | -22%
O=C1OCC2OC(O)C(O)C(O)C2OC(=O)c2cc(O)c(O)c(O)c2-c2c(O)c(O)c3oc(=O)c4c(c(O)c(O)c5oc(=O)c2c3c54)-c2c1cc(O)c(O)c2O (stereo not drawn) | 0% | . | -18% | . | . | .
CN(C)C(=O)c1ccc(NC(=O)COc2cccc3c2OC(C)(C)C3)cc1 | 4% | 5% | ? | -101* | ? | -1%
CC(C)CCN(C(=O)c1ccncc1)c1c(N)n(Cc2ccccc2)c(=O)[nH]c1=O | -28% | . | ? | -19 | -17% | .
Cc1cc(C)cc(-n2c(SCC(=O)NCc3ccc4c(c3)OCO4)nc3ccccc3c2=O)c1 | ? | 6% | ? | ? | 2% | ?
CCC(=O)Nc1ccccc1C(=O)NC1CCCCC1 | 165% | -2% | . | -110* | 6% | 3%
CCOC(=O)C1CSCCS(=O)(=O)N1Cc1ccc(Br)cc1 (stereo not drawn) | . | -1%[46.1 µM] | . | -16 | . | .
COc1ccc(Cn2c(NCC(C)C)nc3c2c(=O)n(C)c(=O)n3C)cc1 | . | -1%[46.1 µM] | . | -1 | . | 8%[46.1 µM]
COc1ccc(-c2ccc(NS(=O)(=O)c3ccccc3Cl)cc2)nn1 | . | ? | . | -26 | . | .
CC1CCCCN1C(=O)CSc1nc2cc3c(cc2c(=O)n1Cc1ccc2c(c1)OCO2)OCO3 (stereo not drawn) | 4.1µM* | ? | ? | -15 | ? | ?
O=C(CC(NCc1cccnc1)C(=O)O)Nc1ccc(F)cc1 (stereo not drawn) | . | -1%[46.1 µM] | . | -38 | . | -8%[46.1 µM]
CC(C)C(=O)N1CCN(c2ccc(NC(=O)c3ccco3)cc2Cl)CC1 | ? | -8%[46.1 µM] | 9.3µM* | 15 | -7% | 13%[46.1 µM]
CCOc1ccc(NC(=O)c2ccc(F)c(S(=O)(=O)N(CC)Cc3ccccc3)c2)cc1 | . | ? | . | -97* | . | .
C=CCOc1ccccc1OCC(O)CNC(C)C (stereo not drawn) | -9% | . | -10% | -22 | 1µM* | .
COc1ccc(/C=C/c2nc3ccccc3c(=O)n2-c2ccc(C)cc2)cc1O | . | -18%[46.1 µM] | . | -23 | . | .
CCn1c2ccccc2c2cc(CNCCCN3CCOCC3)ccc21 | 4% | . | ? | 68 | ? | .
O=C(N[C@@H]1CC[C@@H](CCNS(=O)(=O)c2ccc(Cl)cc2)O[C@@H]1CO)c1cccnc1 | . | . | . | 9 | . | .
SMILES | Pf growth 96h | LASV entry inh | Pf growth 48h | HCMV inh | HCV inh | MARV entry inh
CNCC(O)CN(c1ccccc1)c1ccccc1 (stereo not drawn) | 57% | 10% | ? | 5 | 18% | ?
COC(=O)/C=C1\Nc2ccc(Cl)cc2C(=O)NC1=O | . | . | . | 18 | . | .
Cc1cc2c(=O)n(C)c(SCC(=O)Nc3ccccc3)nc2s1 | 38% | . | ? | -61* | -19% | 23%[46.1 µM]
Cn1c(=O)[nH]c(=O)c2c1nc(N1CCN(Cc3ccccc3)CC1)n2CCCc1ccccc1 | . | ? | 5.2µM* | -29 | -23% | -10%
CCOC(=O)Cc1c(C)nc2c(-c3ccccc3)cnn2c1C | 25% | . | 5% | 10 | ? | .
COC(=O)c1ccccc1NC(=O)COC(=O)c1ccccc1N=Nc1ccc(N(C)C)cc1 | 9.3µM* | 3% | ? | -36 | -5% | -34%
CCCN1C/C(=C/c2ccc3c(c2)OCO3)C(=O)/C(=C/c2ccc3c(c2)OCO3)C1 | 1.9µM* | ? | 0% | 3 | ? | ?
COc1ccc(CN2C(=O)c3ccccc3C(/C=N\OCc3ccc(F)cc3)C2=O)cc1 (stereo not drawn) | ? | -3% | ? | -91* | 3% | -25%
Cc1cccc(/C=C/c2nc3ccccc3c(=O)n2Cc2ccccc2)c1 | 0% | ? | 22% | -83* | ? | ?
Cc1cc(C)nc(SCc2cn3c(C)cccc3n2)n1 | -9% | -6% | -1% | -12 | -13% | -4%
O=C(NNc1cc(N2CCOCC2)nc(N2CCOCC2)n1)c1ccc(Cl)c(Cl)c1 | -15% | -2% | -4% | 63 | ? | ?
COC(=O)C1C(=O)C2=C(CC1C)NC(C)=C(C(=O)OC1CCCCC1)C2c1ccc(N(C)C)cc1 (stereo not drawn) | 37% | ? | 5.9µM* | -5 | ? | ?
CN1/C(=C\C(=O)Nc2cccnc2)c2ccccc2CC1(C)C | 5.9µM* | -3% | ? | -27 | 12% | -4%
COC(=O)c1ccc(CNCC(=O)Nc2ccc(C(=O)OC)cc2)cc1 | 0.93µM* | 11% | ? | 9 | -42% | -1%
C=CCN=c1scc(-c2ccc3c(c2)NC(=O)CO3)n1/N=C(\C)c1ccccn1 | ? | ? | ? | -95* | ? | ?
CCCCCOc1ccc(/C=C/c2c([N+](=O)[O-])c(=O)n(C)c(=O)n2C)cc1 | ? | 6%[46.1 µM] | 12µM* | -94* | -16% | ?
O=c1cc(NCc2ccco2)[nH]c(=O)n1-c1ccc(Br)cc1 | 9.3µM* | -21% | -7% | ? | 6% | -2%
COc1ccc(Cl)cc1NC(=O)CN(C)CC(=O)Nc1ccc(Br)cc1 | -24% | -3% | -16% | -20 | ? | -18%
C=Cc1ccc(Cn2c(C(=O)O)c(CNCc3ccc(F)cc3)c3ccc(C)cc32)cc1 | . | ? | . | -91* | . | .
COc1cc(OC)cc(C(=O)Nc2ccc(Cn3ccnc3)cc2)c1 | 22% | . | ? | 7 | 0% | .
OC(CN1CCCCCC1)CN(c1ccccc1)c1ccccc1 (stereo not drawn) | -20% | . | ? | -39 | ? | .
